Data taken from PubChem BioAssay (NCATS).
Inconclusive results are not listed. Where a call stands in place of a potency, no number is given. Active and inactive are the calls of the source. Unless noted, the call rests on the fitted dose curve; in most records, active means well fitted curve in the direction sought with a large enough effect; inconclusive means small, poorly fitted or top-dose-only effect, or another doubt; inactive means no such curve, though single readings can be large; an effect the other way counts as inactive or inconclusive. Where a SMILES comes first, the peptide text is derived from it. Bridges are numbered along the chain shown (N, C = ends). [ ]: non-standard residue; d: D form. The star is where a group is joined. X1 = CCC(C)C(N)C1=NC(C(=O)*)CS1; dOrn = NCCC[C@@H](N)C(=O)O

Legend:
[1] = target: Cytochrome P450 2C9 (Homo sapiens) (UniProt P11712); experiment: Cytochrome P450 family 2 subfamily C member 9 (CYP2C9) small molecule antagonists: luciferase biochemical (cell-free) qHTS assay (AID 1645842; active means well fitted curve in the direction sought with a large enough effect in the repeat runs; an effect the other way counts as inactive or inconclusive; further: nearly all actives have a fitted effect of over 55% in size; further: potency means the concentration at half of the fitted maximal effect)
Outline: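 Luminescence, after 20 min with luciferin detection reagent, reflected CYP2C9 turnover during a 1 h NADPH-driven reaction at 37C. Enzyme-substrate mix contained 0.4% bovine serum albumin and was preincubated with compound 10 min at room temperature.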

[2] = Primary qHTS for inhibitors of nuclear receptor binding SET domain protein 2 (NSD2) in an isogenic RCH-ACV NSD2 p.E1099K mutant (9B) (AID 1645876); further: nearly all actives have a fitted effect of over 70% in size
[3] = Primary qHTS for inhibitors of nuclear receptor binding SET domain protein 2 (NSD2) in an RCH-ACV wild type WT cells (2C) (AID 1645877); further: nearly all actives have a fitted effect of over 70% in size
[4] = target: Catechol O-methyltransferase (Homo sapiens) (UniProt P21964); experiment: Confirmatory Screen for Target Class Profiling of Small Molecule Inhibitors of Methyltransferases (AID 1745852; calls by dose curve); settings: MTase-Glo luminescence, SAH detection, recombinant enzyme; measured here: COMT max response; stronger effect = lower value
[5] = target: Guanidinoacetate N-methyltransferase (Homo sapiens) (UniProt Q14353); experiment: as above; settings: activity change, negative = inhibition: at 57.3 µM (top of the series) unless noted
[6] = target: Nicotinamide N-methyltransferase (Homo sapiens) (UniProt P40261); experiment: as above; settings: MTase-Glo luminescence, SAH detection, recombinant enzyme; measured here: NNMT max response; stronger effect = lower value
[7] = target: Phenylethanolamine N-methyltransferase (Homo sapiens) (UniProt P11086); experiment: as above; settings: MTase-Glo luminescence, SAH detection, recombinant enzyme; measured here: PNMT max response; stronger effect = lower value
[8] = target: N-terminal Xaa-Pro-Lys N-methyltransferase 1 (Homo sapiens) (UniProt Q9BV86); experiment: Confirmatory qHTS for Inhibitors of N-terminal methyltransferase 1 (NTMT1): MTaseGlo Assay (AID 1645874); further: potency means the concentration at half of the fitted maximal effect; nearly all actives have a fitted effect of over 65% in size
Outline: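 Compounds are incubated with 125 nM NTMT1 and 100 uM SAM for 15 min before the SPKRIA peptide (1 uM) starts a 30 min room-temperature methylation. SAH is measured by coupled luciferase luminescence and curves fitted to a Hill equation.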

[9] = NCATS anti-infectives library activity on HEK293 viability as a counter-qHTS vs the C. elegans viability qHTS (AID 1745854)
Outline: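 HEK293 cells, 1500 per well, exposed 24 hr at 37C in 5% CO2 to compounds in a 1:5 titration, up to 41.7 uM final. Viability read as CellTiter-Glo luminescence after 10 min at room temperature.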

Cytochrome P450 2C9 (Homo sapiens), sequence (P11712 whole entry, looked up): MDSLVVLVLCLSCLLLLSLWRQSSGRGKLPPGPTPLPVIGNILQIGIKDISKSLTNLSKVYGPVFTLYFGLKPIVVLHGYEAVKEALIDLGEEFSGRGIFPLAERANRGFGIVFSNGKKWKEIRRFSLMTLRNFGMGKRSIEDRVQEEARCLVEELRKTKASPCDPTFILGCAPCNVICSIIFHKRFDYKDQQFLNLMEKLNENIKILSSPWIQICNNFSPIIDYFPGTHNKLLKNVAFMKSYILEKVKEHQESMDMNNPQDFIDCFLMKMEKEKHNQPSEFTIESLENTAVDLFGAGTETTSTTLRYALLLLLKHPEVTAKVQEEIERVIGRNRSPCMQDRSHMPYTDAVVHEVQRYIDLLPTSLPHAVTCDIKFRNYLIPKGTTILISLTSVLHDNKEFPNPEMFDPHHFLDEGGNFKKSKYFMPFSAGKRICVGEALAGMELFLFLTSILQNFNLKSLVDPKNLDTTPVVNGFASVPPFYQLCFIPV
Phenylethanolamine N-methyltransferase (Homo sapiens), sequence (P11086 whole entry, looked up): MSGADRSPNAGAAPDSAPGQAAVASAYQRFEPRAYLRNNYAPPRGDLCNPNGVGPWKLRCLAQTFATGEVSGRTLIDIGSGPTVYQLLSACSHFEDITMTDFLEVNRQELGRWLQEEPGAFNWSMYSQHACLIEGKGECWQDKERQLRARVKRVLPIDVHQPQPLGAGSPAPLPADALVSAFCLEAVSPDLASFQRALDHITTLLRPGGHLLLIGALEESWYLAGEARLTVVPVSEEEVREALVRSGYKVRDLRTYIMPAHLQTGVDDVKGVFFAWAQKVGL
N-terminal Xaa-Pro-Lys N-methyltransferase 1 (Homo sapiens), sequence (Q9BV86 whole entry, looked up): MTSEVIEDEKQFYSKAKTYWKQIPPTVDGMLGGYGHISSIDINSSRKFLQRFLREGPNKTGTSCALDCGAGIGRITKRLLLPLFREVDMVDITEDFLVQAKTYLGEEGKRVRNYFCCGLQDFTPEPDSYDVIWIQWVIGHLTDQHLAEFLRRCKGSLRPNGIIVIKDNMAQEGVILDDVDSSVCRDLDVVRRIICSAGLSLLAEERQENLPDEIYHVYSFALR
Nicotinamide N-methyltransferase (Homo sapiens), sequence (P40261 whole entry, looked up): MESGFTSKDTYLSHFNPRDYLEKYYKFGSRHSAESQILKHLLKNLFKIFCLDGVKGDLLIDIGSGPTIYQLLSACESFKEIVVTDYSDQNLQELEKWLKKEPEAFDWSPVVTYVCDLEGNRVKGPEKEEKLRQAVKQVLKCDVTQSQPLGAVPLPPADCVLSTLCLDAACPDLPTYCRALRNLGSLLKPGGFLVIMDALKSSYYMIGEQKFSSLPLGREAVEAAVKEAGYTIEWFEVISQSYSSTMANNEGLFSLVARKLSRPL
Catechol O-methyltransferase (Homo sapiens), sequence (P21964 whole entry, looked up): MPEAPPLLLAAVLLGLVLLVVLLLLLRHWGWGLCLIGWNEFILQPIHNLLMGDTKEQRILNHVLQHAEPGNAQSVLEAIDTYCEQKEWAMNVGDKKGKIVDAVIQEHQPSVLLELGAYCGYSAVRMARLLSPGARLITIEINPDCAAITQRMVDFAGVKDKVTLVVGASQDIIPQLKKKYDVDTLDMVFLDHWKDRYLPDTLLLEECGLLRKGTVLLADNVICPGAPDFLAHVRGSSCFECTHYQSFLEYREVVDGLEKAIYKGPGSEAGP

NC(Cc1c[nH]c2ccccc12)C(=O)NC(CCC(=O)O)C(=O)O (configuration not stated)
Potency [1]: inactive | Potency [2]: inactive | Potency [3]: inactive

CCC(=O)N[C@@H]1Cc2ccccc2[C@H](c2ccccc2)C1
Potency [1]: 3.01 µM (active) | Potency [2]: inactive | Potency [3]: inactive

CN(C)c1cccc(-c2c3c(=O)n(-c4ccccc4Cl)[nH]c3cc(=O)n2C)c1
Potency [1]: 5.35 µM (active) | Potency [2]: inactive | Potency [3]: inactive

C[C@H](NCc1ccc(OCc2ccccc2F)cc1)C(N)=O
Potency [1]: inactive | Potency [2]: inactive | Potency [3]: inactive

O=C(COc1ccc(Cl)cc1)NC1CCC(NC(=O)COc2ccc(Cl)cc2)CC1 (configuration not stated)
Potency [1]: inactive | Potency [2]: inactive | Potency [3]: inactive

CC(=O)OC(C)OC(=O)C(C)c1ccc(-c2ccccc2)c(F)c1 (configuration not stated)
Potency [1]: 9.77 µM (active) | Potency [2]: inactive | Potency [3]: inactive

CCn1nnnc1NCc1ccc(C(C)C)cc1
Potency [1]: 7.56 µM (active) | Potency [2]: inactive | Potency [3]: inactive

CCCCN(CCCC)C(=O)CN1C[C@H](c2ccc3c(c2)OCO3)[C@@H](C(=O)O)[C@@H]1c1ccc(OC)cc1
Potency [1]: 21.3 µM (active) | Potency [2]: inactive | Potency [3]: inactive

CCc1cc2c(=O)c(-c3nc4ccccc4s3)coc2c(CN2CCCCC2)c1O
Potency [1]: 0.12 µM (active) | Potency [2]: inactive | Potency [3]: inactive

CCOC(=O)[C@H](CCc1ccccc1)CC1(C(=O)N[C@H]2CCc3ccccc3N(CC(=O)O)C2=O)CCCC1
Potency [1]: inactive | Potency [2]: inactive | Potency [3]: inactive

OC[C@H]1O[C@@H](n2cnc3c2NC=NC[C@H]3O)C[C@@H]1O
Potency [1]: inactive | Potency [2]: inactive | Potency [3]: inactive

O=S(=O)(NC1CCNCC1)c1cc(S(=O)(=O)c2ccccc2)ccc1C(F)(F)F
Potency [1]: inactive | Potency [2]: inactive | Potency [3]: inactive

CO[C@@H]1COCC[C@@H]1N[C@@H]1CC[C@@](C(=O)N2CCc3ncc(C(F)(F)F)cc3C2)(C(C)C)C1
Potency [1]: inactive | Potency [2]: inactive | Potency [3]: inactive

CNC(=O)Nc1ccc(OC)c(NC(=O)NC(=O)c2cc(F)c(F)cc2Cl)c1
Potency [1]: inactive | Potency [2]: inactive | Potency [3]: inactive

Cn1c(=O)cc(N2CCCC(N)C2)n(Cc2ccccc2C#N)c1=O (configuration not stated)
Potency [1]: inactive | Potency [2]: inactive | Potency [3]: inactive

CCOC(=O)c1ccc(N(C)c2csc(-c3ccccc3)n2)cc1
Potency [1]: 0.674 µM (active) | Potency [2]: inactive | Potency [3]: inactive

CC1(C)CCC(C)(C)c2cc3c(cc21)Sc1ccccc1N=C3c1ccc(C(=O)O)cc1
Potency [1]: inactive | Potency [2]: inactive | Potency [3]: inactive

CC(=O)NCCCCn1c2c(c3ccccc31)C(=O)NCC2
Potency [1]: inactive | Potency [2]: inactive | Potency [3]: inactive | activity [4]: -9.83% | activity change, negative = inhibition [5]: -8.34% | activity [6]: -4.05% | activity [7]: -4.46%

CCCC1=CC2=C(CO1)C(=O)C(C)(OC(=O)c1c(C)cc(OC)cc1O)C(O)C2 (configuration not stated)
Potency [2]: inactive

O=C(OCC12OC1C=CC(OC(=O)c1ccccc1)C2O)c1ccccc1 (configuration not stated)
Potency [2]: inactive

CC1CCCC2OC2C(=O)c2c(O)cc(O)cc2CC(=O)O1 (configuration not stated)
Potency [2]: inactive

COc1cc([C@H]2OC[C@@H]3[C@@H](c4ccc(O[C@@H]5O[C@H](CO)[C@@H](O)[C@H](O)[C@H]5O)c(OC)c4)OC[C@]23O)ccc1O
Potency [2]: inactive | Potency [3]: inactive

CC1CCC2(C)C(CC(O)C(O)C23CO3)C1(C)CCC1=CC(=O)OC1O (configuration not stated)
Potency [2]: inactive

C=C(C)C(C)C1OC23CC4(CO2)C(CCC2C5(C)CCC(OC6OCC(O)C(OC7OC(CO)C(O)C(OC8OCC(O)C(O)C8O)C7O)C6OC6OC(CO)C(O)C6O)C(C)(C)C5CCC24C)C3C(C)(O)C1OC(C)=O (configuration not stated)
activity change, negative = viability loss [2]: -26.7% [at 9.23 µM] (inactive)

CCC(C)C(N)C1=NC(C(=O)N[C@@H](CC(C)C)C(=O)N[C@H](CCC(=O)O)C(=O)N[C@H](C(=O)N[C@H]2CCCCNC(=O)[C@H](CC(N)=O)NC(=O)[C@@H](CC(=O)O)NC(=O)[C@H](Cc3cnc[nH]3)NC(=O)[C@@H](Cc3ccccc3)NC(=O)[C@H]([C@@H](C)CC)NC(=O)[C@@H](CCCN)NC2=O)[C@@H](C)CC)CS1 (some centres not stated) (X1-L[dE]IK[dOrn]I[dF]H[dD]N; lactam 4-C)
Potency [8]: 2.94 µM (active) | Potency [2]: inactive | Potency [3]: inactive

Cc1nnc(C(C)C)n1C1CC2CCC(C1)N2CC[C@H](NC(=O)C1CCC(F)(F)CC1)c1ccccc1 (some centres not stated)
Potency [1]: inactive | Potency [2]: inactive | Potency [3]: inactive | outcome [9]: inactive
